# SW480 rereplic: inducers of DNA re-replication in SW480 colon cancer cells | Potency, µM (doses to about 46.1 µM), without a hit: top-dose re-replication activation, usual class: activators | SW480 DNA re-replication, Hoechst DNA content imaging, 48 h | 1.8% of 340,000 active; note: potency is the fitted concentration of half-maximal effect; % of control where 0% means no effect; nearly all actives have a fitted effect of over 55% in size
#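 Readout is total intensity of Hoechst-stained nuclei, excited at 405 nm and collected at 500-530 nm. Compound treatment lasted 48 hr at 37 C in 5% CO2 before staining.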
# IL1B secr inh: inflammasome signaling inhibition, IL-1 beta readout; THP-1 LPS/ATP IL-1B secretion, AlphaLISA, 16 h; hits give low values; activity change, % at 57.5 µM; 4.7% of 360,000 active; AID 743279; in the data active = activity change below about -50%; inconclusive = mostly about -30% to -49%; note: % is set by controls: 0 for no effect and ±100 for the full control effect
#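 Secreted IL-1B measured by AlphaLISA bead assay after 16 h compound exposure of THP-1 cells; compounds (final up to 57.5 uM) added 1 h before LPS (250 ng/mL) and ATP (1.25 mM) stimulation; lower signal means less secretion.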
# MCF10A rereplic: induces DNA re-replication in MCF 10a normal breast cells. 2.9% of 350,000 active. Potency, µM (top dose mostly 46.1 µM), for the others: at the highest dose activity, positive = re-replication, usual class: activators. MCF 10A DNA re-replication, Hoechst nuclear intensity, 48 h. AID 624296; note: potency is the fitted concentration of half-maximal effect; % of control where 0% means no effect; nearly all actives have a fitted effect of over 50% in size
# RORg inh: blocks mouse ROR gamma transcriptional activity; P51450; Drosophila S2 Gal4-RORgamma UAS-luciferase reporter, 20 h; Potency, µM (series often up to 53.6 µM), for inactives: top-dose activity change, negative = inhibition, actives largely listed as inhibitors; 5.4% of 310,000 active; note: potency is the fitted concentration of half-maximal effect; % is set by controls: 0 for no effect and ±100 for the full control effect; nearly all actives have a fitted effect of over 60% in size
# Target sequence (P51450 whole entry, looked up, the tested form may be a part): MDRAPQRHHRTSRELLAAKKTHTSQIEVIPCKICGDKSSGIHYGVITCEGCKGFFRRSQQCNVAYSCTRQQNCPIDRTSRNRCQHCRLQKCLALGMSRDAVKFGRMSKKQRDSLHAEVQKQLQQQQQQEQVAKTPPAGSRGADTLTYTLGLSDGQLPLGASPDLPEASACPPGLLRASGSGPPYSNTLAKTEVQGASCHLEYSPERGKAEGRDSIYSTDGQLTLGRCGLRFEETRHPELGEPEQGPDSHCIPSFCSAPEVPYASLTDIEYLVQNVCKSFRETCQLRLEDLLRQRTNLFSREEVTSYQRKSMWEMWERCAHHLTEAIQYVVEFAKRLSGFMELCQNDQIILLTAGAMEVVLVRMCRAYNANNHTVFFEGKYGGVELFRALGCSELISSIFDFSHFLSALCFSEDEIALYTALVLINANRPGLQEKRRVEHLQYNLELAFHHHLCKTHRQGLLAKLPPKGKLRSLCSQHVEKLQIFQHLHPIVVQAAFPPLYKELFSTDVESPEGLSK
#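 In this cell-based reporter format, copper sulfate (700 uM final) drives Gal4–ROR gamma fusion expression from a metallothionein promoter in Drosophila Schneider cells; compounds preincubated 1 hr, reporter read after 20 hr at ambient temperature.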
# Gal4-VP16 FLuc: Gal4-VP16 reporter inhibition counter-screen. Potency, µM (top dose mostly 53.6 µM), for the others: top-dose activity, negative = inhibition, hits mostly inhibitors. 3.5% of 310,000 active. Drosophila S2 Gal4-VP16 UAS-luciferase, luminescence, 20 h;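 note: Gal4-VP16 expression switched on by copper sulfate through the metallothionein promoter; potency is the fitted concentration of half-maximal effect; % is set by controls: 0 for no effect and ±100 for the full control effect; nearly all actives have a fitted effect of over 50% in size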
# The depositor's hits bear a star; ? = inconclusive; · = no result shown; [ ] = dose if it differs, or a comment. Sampled rows, rich in hits. Any-hit rate of the full collection: about 11%. Unless noted, calls come from the whole dose curve; as a rule, active = well fitted curve in the direction sought with a large enough effect; inconclusive = small, poorly fitted or top-dose-only effect, or another doubt; inactive = no such curve, though single readings can be large; an effect the other way counts as inactive or inconclusive.
SMILES,SW480 rereplic,IL1B secr inh,MCF10A rereplic,RORg inh,Gal4-VP16 FLuc
CC(C)CC(=O)NC(c1ccccc1Cl)c1c(O)ccc2ccccc12 (stereo unspecified),?,-68*,?,-5%[10 µM],-13%
O=C(c1ccco1)N1CCN(C(=O)c2ccc(COc3ccc4c(c3)CCC4)o2)CC1,-2%,4,3%,?,-6%
COc1ccc(C(C(=O)NC2CCCCC2)N(Cc2ccco2)C(=O)c2ccccn2)c(OC)c1 (stereo unspecified),-5%,-3,1%,-30%,-7%
O=C(CCCN1C(=O)/C(=C\c2ccccc2)SC1=S)Nc1ccc(C(=O)O)cc1,-3%,6,9%,-5%,-8%
Cc1ccsc1/C=N/NC(=O)Cc1ccc(Cl)cc1,2%,0,9%,-29%,-2%
COc1ccc(C(=O)NC(=S)Nc2cc(C)ccn2)cc1[N+](=O)[O-],-7%,17,-9%,?,1µM*
Cc1cc(=O)n(-c2ccc(C(=O)O)cc2)[nH]1,-4%,11,-2%,-13%,-13%
CCOC(=O)[C@H]1[C@H]2COc3ccc(C)cc3[C@@H]2N2C(=O)c3cc(Br)ccc3NC(=O)[C@@]12C,?,-2,2%,·,·
COc1cc(OC)nc(NC(=S)NC(=O)c2ccccc2)n1,6%,3,5%,5µM*,?
O=C(NC1CCCc2ccccc21)c1cn2ccccc2n1 (stereo unspecified),-30%,13,9%,34%,9%
O=C(CSc1ncccn1)N(Cc1cccnc1)C(CCc1ccccc1)c1nc2ccccc2[nH]1 (stereo unspecified),·,-18,·,·,·
Cc1ccc(Nc2nc(C(=O)N3CCC(C(=O)NCc4ccccc4)CC3)cs2)cc1,2%,?,?,34%,25%
CCOc1ccc2nc(NCCNC(=O)c3cc(OC)c(OC)c(OC)c3)c(C#N)cc2c1,6.5µM*,-10,23µM*,5%,-11%
COCCn1c(=O)cnc2cnc(Oc3ccc(OC)cc3)nc21,·,·,·,15%,-22%
O=C(Nc1ccc(-c2nc3ccccc3[nH]2)cc1)C1CCCO1 (stereo unspecified),-1%,-15,-4%,1%,7.1µM*
O=C(NNC(=O)c1ccccc1F)c1ccc(-c2ccccc2Cl)o1,·,-52*,·,·,·
COc1ccc(C(=O)/C=C/c2ccc(O)cc2)c(O)c1C/C=C(\C)CCC=C(C)C,-9%,-87*,14%,·,·
Cc1oc2c(c1C(=O)c1ccccc1)C(=O)C(=O)c1ccccc1-2,?,-88*,?,2.8µM*,3.2µM*
CCC1=NN(C(=O)c2ccc(Br)cc2)C(O)(c2ccc(C)cc2)C1 (stereo unspecified),-1%,-7,15%,13µM*,11µM*
OC(CNC1CCCC1)COc1ccc(Cl)cc1 (stereo unspecified),-3%,?,3%,-34%,-2%
Cc1cccc(N2CCN(CC(=O)Nc3ccc(S(=O)(=O)N4CCOCC4)cc3)CC2)c1C,19%,-6,0%,31%,?
Cc1cccc(C(=O)NC(=S)Nc2ccc(Cc3ccncc3)cc2)c1,12%,?,?,16µM*,?
CC1CC(C)(C)CC2(C1)NC(=O)N(CC(=O)N1CCN(S(=O)(=O)c3ccc(F)c(F)c3F)CC1)C2=O (stereo unspecified),-18%,?,7%,·,·
COc1cc(OC)cc(C(=O)NC(=S)NCCc2ccccc2)c1,?,-6,1%,0.71µM*,0.63µM*
CCN1C(=O)[C@H]2[C@H]3[C@H](O)[C@H](O)C/C(=N/O[C@@H]4O[C@@H](COC(C)=O)[C@@H](OC(C)=O)[C@@H](OC(C)=O)[C@H]4OC(C)=O)[C@@H]3CC[C@@H]2C1=O,·,·,·,7%[10 µM],-8%[10 µM]
SMILES,SW480 rereplic,IL1B secr inh,MCF10A rereplic,RORg inh,Gal4-VP16 FLuc
CCNc1ccc(Br)cc(C(=O)/C=C/c2c(Cl)cccc2Cl)c1=O,?,-96*,23µM*,10µM*,?
CC(C)(C)c1cc(C(=O)/C=C/c2ccc(C(=O)O)cc2)cc(C(C)(C)C)c1,·,·,·,7.1µM*,?
CC(=O)N1CCN(C(=O)c2ccc(NS(=O)(=O)c3ccc4c(c3)OCCO4)cc2)CC1,-3%,15,-4%,·,·
O=C(CSc1nnc(C2CC2)n1CC1CCCO1)Nc1ccccc1Cl (stereo unspecified),10%,-3,-1%,-16%,-5%
COc1ccc(-n2cc(CN(C)CCO)c(-c3cccc(F)c3)n2)cc1,-6%,-30,-3%,11%,-20%
COc1cc(CNC(=O)c2nc(Cn3nc(C)c(Br)c3C)no2)cc(OC)c1,11%,-71*,7%,-4%,-10%
CCN(CC(=O)Nc1c(F)cccc1F)C(=O)C1CCCO1 (stereo unspecified),·,-16,·,·,·
N/C(=C\C(=O)c1cc(Cl)ccc1O)C(Cl)(Cl)Cl,10µM*,0,12µM*,4µM*,?
CC1(c2ccc(OC(F)F)cc2)NC(=O)N(CC(=O)Nc2ccc(OC(F)F)cc2)C1=O (stereo unspecified),2%,21,4%,16%,-17%
CCN(Cc1nc2cc(Cl)ccc2c(=O)[nH]1)C(=O)c1nn(C)c(=O)c2ccccc12,-3%,16,-2%,·,·
COc1ccccc1/C=C/C=N/n1c(-c2ccccc2)n[nH]c1=S,0%,26,1%,0.4µM*,?
N#Cc1c(SCC(=O)Nc2nc3ccc(Br)cc3s2)sc2c(O)cc(=O)[nH]c12,12µM*,16,15%,-2%,3%
O=C(N/N=C/c1ccccc1OC(=O)c1ccc2c(c1)OCO2)c1ccccc1,?,0,21µM*,11µM*,?
Clc1ccc(SCc2cn3ccsc3n2)cc1,-3%,-2,7%,10%,20%
CC(=O)CSc1ccc(-c2nc3ccccc3[nH]2)cn1,-11%[9.22 µM],-58*,4%,10µM*,11µM*
CCCCCCCC/C=C\CCCCCCCC(=O)N[C@@H](CO)Cc1ccc(O)cc1,·,·,·,2%,?
COc1cc(/C=C/C(=O)c2c(O)cc(C)oc2=O)ccc1O,·,·,·,?,5%
Cc1ccc(CNC(=O)CC(C)S(=O)(=O)c2ccc3c(c2)NC(=O)CS3)o1 (stereo unspecified),?,-16,18%,-6%,-2%
CCC(Oc1ccccc1)C(=O)Nc1nnc(S(=O)(=O)N2CCCC2)s1 (stereo unspecified),-5%,-27,-5%,-2%,-8%
Cc1ccc(Sc2c(C=O)c3ccccc3n2C)cc1,15µM*,?,?,32%,?
OC[C@H]1O[C@H](OCCc2ccc(O)cc2)[C@H](O)[C@@H](O)[C@@H]1O,-10%,5,-35%,·,·
COc1ccc(C2CC(c3ccccc3)=NN2C(=O)c2ccc(F)cc2)cc1 (stereo unspecified),6%,-64*,15%,0%,-4%
S=C(NCCc1ccc(Cl)cc1)NC1CC1,19%,12,-21%[9.22 µM],2.5µM*,8.9µM*
COc1ccc(-c2csc3ncnc(NCCO)c23)cc1,?,-81*,1%,1%[1.91 µM],-14%
COc1ccc(OC)c(S(=O)(=O)N2CCCC(C)C2)c1 (stereo unspecified),0%,-30,-2%,16%,-3%
COc1cc(C(=O)NCCNc2nc3cc(C)ccc3cc2C#N)cc(OC)c1OC,0%,11,11%,?,-9%
